Bioassay records from PubChem BioAssay.
Rows were chosen to be rich in hits. Some 6.2% of all compounds tested hit in one or more screens of this group.
NTR1 agonist: agonists of human neurotensin receptor NTR1. 330,000 compounds, 0.17% hits. NTR1-U2OS beta-arrestin-GFP spot imaging, agonist mode. AID 493036. P30989. activation, % at 20 µM;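 active = activation at or above 40% of the spot to cytoplasm intensity ratio, with at least 20 cells analyzed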;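 also: 0% = DMSO without peptide and 100% = 100 nM NTR1 peptide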
NR3A LBD binder: modulators (binders) of human NR3A ligand-binding domain; NR3A LBD differential scanning fluorimetry, Tm shift; 0% = protein alone, 100% = glycine-bound protein; Tm shift relative to glycine control, % at 25 µM; 340,000 compounds, 2.5% hits; AID 1259313;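 active = melting temperature shift of at least 10% of the positive control shift, at one fixed dose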
AHR activator: activators of human aryl hydrocarbon receptor. P35869. AHR-responsive luciferase reporter cells, luminescence. activation, % at 5 µM. 320,000 compounds, 2.5% hits; in the data active = activation above about 47%;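 also: 0% = vehicle wells and 100% = reference agonist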
Target sequence (P35869 whole entry, looked up): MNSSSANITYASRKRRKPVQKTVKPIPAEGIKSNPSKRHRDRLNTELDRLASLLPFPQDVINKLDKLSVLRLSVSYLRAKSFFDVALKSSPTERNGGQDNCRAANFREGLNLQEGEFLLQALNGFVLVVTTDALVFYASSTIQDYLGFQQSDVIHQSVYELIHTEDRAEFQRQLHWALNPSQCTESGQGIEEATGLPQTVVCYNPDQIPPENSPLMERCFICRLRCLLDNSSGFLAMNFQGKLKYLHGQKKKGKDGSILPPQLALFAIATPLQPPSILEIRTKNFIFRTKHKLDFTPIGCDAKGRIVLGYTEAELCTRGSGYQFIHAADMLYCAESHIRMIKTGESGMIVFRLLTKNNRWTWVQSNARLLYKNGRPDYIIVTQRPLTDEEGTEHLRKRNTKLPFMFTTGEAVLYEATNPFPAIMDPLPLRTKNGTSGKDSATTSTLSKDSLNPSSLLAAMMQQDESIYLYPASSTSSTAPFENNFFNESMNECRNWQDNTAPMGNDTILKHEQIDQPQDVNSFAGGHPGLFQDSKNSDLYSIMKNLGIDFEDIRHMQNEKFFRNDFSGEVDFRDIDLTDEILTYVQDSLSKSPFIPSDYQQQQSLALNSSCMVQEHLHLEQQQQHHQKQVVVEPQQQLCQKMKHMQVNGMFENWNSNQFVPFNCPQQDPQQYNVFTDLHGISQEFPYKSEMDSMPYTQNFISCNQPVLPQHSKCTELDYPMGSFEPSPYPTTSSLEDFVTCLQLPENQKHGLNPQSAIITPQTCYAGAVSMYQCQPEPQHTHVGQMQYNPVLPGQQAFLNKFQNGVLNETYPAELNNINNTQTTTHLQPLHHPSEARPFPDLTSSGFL
H9c2 protect: protects H9c2 cardiomyocytes from peroxide injury; H2O2 injury protection, ATPLite, 2 h; protection from H2O2 cell death, % at 20 µM; 360,000 compounds, 0.63% hits;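 active = compounds giving at least 50% protection of heart cells from peroxide-induced death in the single-dose screen, raw or plate-pattern-corrected value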;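 also: 0% = DMSO wells with peroxide and 100% = DMSO wells without peroxide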
AI-2 QS mod: modulates the Vibrio harveyi AI-2 quorum sensing system; Vibrio harveyi JMH597 AI-2 luminescence/OD600 ratio, 9 h; stronger effect = lower value; strain lacks LuxN and CqsS sensors; 0 = neutral-control median; activity change, % at 7.5 µM; 300,000 compounds, 0.4% hits; AID 2094; in the data active = activity change below about -75%, passing the limit was not always enough;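 also: luminescence divided by OD600 gain over 9 h not by final OD600 alone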
SUMO Mot1 rescue: inhibitors of SUMOylation pathway: yeast Mot1-301 growth rescue; S. cerevisiae Mot1-301 growth rescue, ATP luminescence, 38.5C; percent above DMSO median, 100 means doubled; growth rescue, % at 18.8 µM; 320,000 compounds, 1% hits; AID 2716;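 active = every valid replicate shows activation above 250% relative to neutral control wells; inactive = the rest, any valid replicate at or below 250%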;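 also: OY570 slx delta 5 strain wells were the positive control but not used for scaling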
* hit, by the source's call; nt = no result given.

SMILES | NTR1 agonist | NR3A LBD binder | AHR activator | H9c2 protect | AI-2 QS mod | SUMO Mot1 rescue
COc1ccc(Nc2nc3ccccc3n3cnnc23)cc1 | 4 | -2 | 72* | 23 | 7 | -17
Cc1ccccc1C(=O)Nc1ccc(C(=O)N/N=C/c2ccncc2)cc1 | 0 | -1 | 0 | 37 | 28 | 127
COC(=O)N1C(=O)[C@](Cc2ccccc2)(c2ccccc2)N1C(=O)OC | 8 | 13* | 3 | 0 | 35 | 33
CN(C)c1ccc(C(=O)OCC(=O)Nc2ccc(S(N)(=O)=O)cc2)cc1 | 1 | 2 | 0 | -10 | 1 | -4
CSc1nccc(N2CCN(c3ccc(F)cc3)CC2)n1 | 1 | -1 | -9 | -4 | 14 | -15
O=C(N/N=C/C(Br)=C/c1ccccc1)c1cc(-c2ccco2)[nH]n1 | 7 | 22* | 9 | 1 | 5 | nt
Cc1cc(Cl)cc(C)c1OCCCCN1CCOCC1 | -1 | -2 | -1 | -4 | 10 | 283*
CCCCn1c(=O)[nH]c(=O)c2c1nc(Cn1ncc(Cl)c(Cl)c1=O)n2CCC | 15 | 3 | 0 | -4 | 11 | 3
COc1cccc(Nc2nc(N)nc(-c3oc4ccccc4c3C)n2)c1 | 25 | 17* | -13 | -3 | 15 | -2
O=C(CSc1nnc(-c2ccc3c(c2)OCO3)o1)Nc1ncc(Cl)cc1Cl | 0 | 0 | 133* | -3 | 14 | -16
CC1C(=O)N2CCCc3cc(NC(=O)c4ccccc4Br)cc1c32 (stereo unspecified) | 2 | 0 | 16 | 1 | 0 | -14
COc1ccc(N2CCN(C(=O)CSc3nnc(C4CC4)n3C3CC3)CC2)cc1 | nt | nt | nt | 10 | nt | nt
O=C(CCl)N(O)c1ccc(C=Cc2ccccc2)cc1 | nt | 1 | nt | -7 | nt | nt
N#Cc1ccc(CN2CCN(C(=O)c3ccc(S(=O)(=O)N4CCCCCC4)cc3)CC2)cc1 | -2 | -1 | 0 | 0 | nt | 15
COc1ccc(N2CCN(C(=O)c3c(-c4c(F)cccc4Cl)noc3C)CC2)cc1 | 0 | 2 | -2 | 6 | 24 | -4
COc1ccc(Cl)cc1NC(=O)NNC(=O)c1ccccn1 | 0 | 77* | nt | 18 | 17 | 8
NC(=O)c1nsc(C(=O)N(CCc2ccccc2)C(C(=O)NC2CCCC2)c2ccco2)c1N (stereo unspecified) | 6 | -2 | 3 | 78* | 20 | -5
COc1ccccc1C(=O)N/N=C(\C)c1cccnc1 | 0 | 0 | 59* | -2 | 29 | 2
COC(=O)C(CCCCN1C(=O)C2C3C=CC(C3)C2C1=O)N1C(=O)C2C3C=CC(C3)C2C1=O (stereo unspecified) | -2 | 0 | -1 | -3 | 8 | 3
O=C(NC[C@@H]1CCCO1)c1cccc2c1C(=O)c1ccc(Cl)cc1S2(=O)=O | 0 | 1 | 1 | 4 | nt | -5
CCC(=O)Nc1ccc(NC(=O)/C=C/c2ccc(Cl)cc2)cc1 | -2 | 20* | -1 | 0 | 10 | 43
Cc1ccc(-n2[nH]c(C)c(C=Nc3ccc4[nH]c(=O)[nH]c4c3)c2=O)cc1C | 9 | 16* | 44 | -35 | 11 | -16
O=C(CSc1ccc([N+](=O)[O-])cc1)Nc1ccccc1N1CCOCC1 | 0 | 4 | 0 | -2 | nt | 3
Clc1ccccc1OCc1nc(-c2ccccn2)no1 | -2 | 11* | -4 | -18 | -59 | 4
CCCn1c(/C=N/Nc2nc3ccccc3[nH]2)nc2ccccc21 | nt | -9 | nt | 2 | nt | nt
O=C(NCCNCCO)c1c(O)c2cccc3c2n(c1=O)CCC3 | 1 | 1 | 58* | 7 | 14 | 66
O=C(CSc1nc2cc(Cl)ccc2o1)NC1CC1 | 1 | 2 | -2 | 12 | nt | -23
Cc1ccc(Sc2cnn(-c3ccccc3)c(=O)c2Cl)cc1 | 12 | -1 | 61* | -24 | 15 | -10
COc1ccc(C)cc1NC(=O)C(OC(=O)CNC(=O)c1cccc(F)c1)c1ccccc1 (stereo unspecified) | -1 | -16 | 72* | -2 | 7 | -6
